A549 viability – kills or reduces viability of A549 cells in Nrf2 counter-screen | AID 504648 | actives 0.16% (n = 390,000) | A549 ARE-Fluc cells, CellTiter-Fluor viability, 18-24 h | Potency, µM (top dose mostly 46 µM), inactives show top-dose activity change, negative = cytotoxicity, actives largely listed as inhibitors; note: potency is the fitted concentration of half-maximal effect; % is set by controls: 0 for no effect and ±100 for the full control effect
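A549 ARE-Fluc cells in 5% FBS OPTI-MEM, 5000 cells/well, rested 2 h then exposed to compounds in concentration-response for 18-24 h at 37 °C. Viability by CellTiter-Fluor fluorescence (Ex 405/Em 525) after 30 min; luciferase luminescence (BugLite, 15 min, RT) read afterwards.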
12-LOX inh – blocks human arachidonate 12S-lipoxygenase. AID 1671190. actives 1.1% (n = 580,000). purified 12hLO, xylenol orange hydroperoxide absorbance. Potency, µM (series often up to 108 µM), without a hit: top-dose activity change, negative = inhibition, hits mostly inhibitors; note: potency is the fitted concentration of half-maximal effect; % is set by controls: 0 for no effect and ±100 for the full control effect
Target sequence (P18054 whole entry, looked up): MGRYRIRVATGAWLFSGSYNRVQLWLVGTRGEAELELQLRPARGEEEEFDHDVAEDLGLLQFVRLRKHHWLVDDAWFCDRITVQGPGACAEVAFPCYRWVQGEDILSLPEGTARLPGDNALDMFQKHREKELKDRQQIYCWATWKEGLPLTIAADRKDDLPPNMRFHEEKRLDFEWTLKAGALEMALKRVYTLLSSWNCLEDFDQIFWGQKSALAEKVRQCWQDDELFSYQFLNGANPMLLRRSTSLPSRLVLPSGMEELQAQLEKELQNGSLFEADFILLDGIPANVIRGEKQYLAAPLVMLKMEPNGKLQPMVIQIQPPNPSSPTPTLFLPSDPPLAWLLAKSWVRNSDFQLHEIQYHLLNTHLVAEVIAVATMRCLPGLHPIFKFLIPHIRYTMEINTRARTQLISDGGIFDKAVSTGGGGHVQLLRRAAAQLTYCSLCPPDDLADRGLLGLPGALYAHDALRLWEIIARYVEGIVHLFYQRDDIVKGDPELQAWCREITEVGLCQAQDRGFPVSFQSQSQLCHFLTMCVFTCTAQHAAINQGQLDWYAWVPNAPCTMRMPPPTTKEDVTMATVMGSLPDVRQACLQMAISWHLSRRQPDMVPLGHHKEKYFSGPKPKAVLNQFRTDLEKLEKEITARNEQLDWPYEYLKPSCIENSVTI
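Purified human 12hLO at 150 nM in 25 mM Hepes, 0.01% Triton X-100, pH 7.0, preincubated 15 min at room temperature with compound. Reaction started with 40 uM arachidonic acid, 30 min at room temperature. Hydroperoxide measured by Fe-xylenol orange, 573/405 nm absorbance ratio.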
LDHA block – blocks human lactate dehydrogenase A | P00338 | purified LDHA, NADH/diaphorase-resazurin fluorescence; active compounds read low | activity change, % (values are at about 110 or 230 µM) | actives 0.15% (n = 480,000) | AID 1347041; in the data active = activity change below about -30%; inconclusive = mostly about -25% to -30%;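 note: plate controls were DMSO wells for no effect and wells without enzyme for full effect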
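Resorufin fluorescence (ex540/em590), read at 0 and 20 min after diaphorase/resazurin addition, reports the NADH left after a 5 min room-temperature reaction of 2 nM human LDH5 with 0.06 mM NADH and 0.2 mM pyruvate.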
Nrf2 block – inhibitors of Nrf2 signaling. actives 2.1% (n = 360,000). A549 ARE-Fluc reporter, luciferase luminescence, 18-24 h. Potency, µM (doses to about 46 µM), for the others: top-dose activity change, negative = inhibition, usual class: inhibitors. AID 504444; note: potency is the fitted concentration of half-maximal effect; % is set by controls: 0 for no effect and ±100 for the full control effect; nearly all actives have a fitted effect of over 60% in size
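A549 ARE_Fluc cells (5000/well, 5% FBS OPTI-MEM) pre-incubated 2 h, then treated with compounds 18-24 h at 37C/5% CO2 in concentration-response. CellTiter-Fluor viability read first; BugLite luciferase luminescence after 15 min at room temperature gives Nrf2 activity.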
ERG Ets-DNA blk – inhibitors of human ERG Ets domain-DNA interaction | P11308 | fluorescence polarization, His-ERG Ets domain / labelled DNA | Potency, µM (highest dose often 76.9 µM), inactives show at the highest dose FP activity, negative = inhibition, hits mostly inhibitors | actives 0.028% (n = 370,000) | AID 624246; active = well fitted inhibition curve with a large enough effect in the polarisation, with a control signal flat; inconclusive = small, poorly fitted or top-dose-only effect, or effect the other way, or a change in a side signal; inactive = no such curve, though single readings can be large or run the other way; the % refers to the polarisation;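 note: polarization taken with two DNA probes labelled with fluorescein and Texas red; potency is the fitted concentration of half-maximal effect; % of control where 0% means no effect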
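His-tagged ERG Ets domain (1 uM in the protein solution; 300mM KCl, 50mM Tris-HCl, 1mM EDTA, 1mM DTT, pH 7.5) received compound, then a probe mix of 5 nM fluorescein-DNA and 100nM Texas-615-DNA. Fluorescence polarization was read for both dyes.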
Nrf2 ARE act – Nrf2 pathway activation; actives 0.31% (n = 410,000); AID 624171; AREc32 ARE-luciferase reporter (MCF7-derived line), luminescence, 24 h; Potency, µM (series often up to 46.1 µM), for inactives: at the top dose activation, actives largely listed as activators; note: potency is the fitted concentration of half-maximal effect; % of control where 0% means no effect; nearly all actives have a fitted effect of over 65% in size
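Quantitative high-throughput format: AREc32 reporter cells, 1000 per well, received compound by pin transfer and were incubated 24 hr at 37 deg C, 5% CO2, before Steady-Glo luminescence detection.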
* = called active by the depositor; ? = inconclusive; nt = not tested or not shown; ! = not confirmed by another sample; [ ] = another dose, or the depositor's remark. Shown are actives, neighbours in structure and some others; about 2.7% of the full set was active somewhere. Unless noted, calls come from the whole dose curve; as a rule, active = well fitted curve in the direction sought with a large enough effect; inconclusive = small, poorly fitted or top-dose-only effect, or another doubt; inactive = no such curve, though single readings can be large; an effect the other way counts as inactive or inconclusive.

SMILES	A549 viability	12-LOX inh	LDHA block	Nrf2 block	ERG Ets-DNA blk	Nrf2 ARE act
Cc1ccc(C(=O)N2CCC3(CC2)NC(=O)N(c2ccccc2)N3)cc1	nt	1.3µM*	nt	nt	nt	nt
O=c1[nH]c(=S)[nH]c2scc(-c3ccc(Br)cc3)c12	-6%	?	-19	-9%	1%	-1%
CC(=O)c1ccc(NC(=O)CSc2nc(C)c(C)o2)cc1	nt	?	-5	nt	nt	nt
COc1ccc(N=Nc2ccc(O)c3ncccc23)cc1	?	?	4	12µM*	-3%	?
CC1CCN(c2nc3nonc3nc2Nc2ccc(F)cc2)CC1	?	1%	14	9.2µM*	-6%	4%
O=C(O)c1cccc(CN2CC(CNc3ccccc3)C3(C2)CN(c2ccccc2)C3)c1 (configuration not stated)	nt	13%[176 µM]	nt	nt	nt	nt
COc1cccc(C2CC(=O)N3CN(c4cccc(Cl)c4C)CSC3=C2C#N)c1OC (configuration not stated)	2%	7.9µM*	1	0%	-3%	-1%
CC(C)(C)CN1CCN(Cc2nc(-c3ccc(F)cc3)cs2)CC1CCO (configuration not stated)	-10%	1%	-3	21µM*	4%	0%
COc1ccc(CN2C(=O)C(n3c(C)ccc3C)c3cc(OC(F)(F)F)ccc32)cc1 (configuration not stated)	nt	40µM*	nt	nt	nt	nt
CCCOC(=O)/C(=C\C=C\c1ccco1)NC(=O)c1ccccc1	0%	35µM*	3	?	12%	13µM*
O=C(CSc1n[nH]c(-c2ccc(Br)cc2)n1)c1cc(F)ccc1F	nt	32µM*	2	nt	nt	nt
Cc1ccc(-c2cc(NC(=O)C(C)C)c(=O)n(CC(=O)Nc3cccc(C(F)(F)F)c3)n2)cc1	nt	-19%	1	nt	nt	nt
c1ccc(Cn2ncc3c(NCc4ccco4)ncnc32)cc1	-1%	-19%	-2	?	nt	4µM*
O=S(=O)(c1ccc(-c2csc(Nc3ccc(Br)cc3)n2)cc1)N1CCCC1	-16%	0%	1	8.2µM*	0%	-1%
N#Cc1ccc(C(=O)Nc2ccn(-c3ccccc3)n2)cc1	-18%	4%	-2	23µM*	-8%	3%
CCN(c1ccccc1)S(=O)(=O)c1ccc(/C=C\c2onc(C)c2NC(=O)C2CC2)cc1	nt	-3%	2	nt	nt	nt
Cc1ccc(C(=O)/C=C\C(=O)c2ccc(C)cc2)cc1	4%	?	-3	?	-6%	4%
COc1cccc(NC(=S)N2CCC(Cc3ccccc3)CC2)c1	-1%	?	-2	18µM*	0%	0%
COc1cc2c(C(=O)N3CCOCC3)c(CSc3ccccc3)n(C)c2cc1Br	?	-8%	2	26µM*	2%	2%
COCC(C)NCC(=O)NC(C)CCc1ccccc1 (configuration not stated)	3%	?	-30*	-9%	-18%	-1%
N#Cc1c(-c2cccs2)cc(-c2cccnc2)nc1N	0%	-19%	-1	-2%	-11%	8%
CCc1ccccc1N1CSC2=C(C#N)C(c3cc(OC)c(OC)cc3OC)CC(=O)N2C1 (configuration not stated)	3%	?	7	10%	7%	0%
O=C(Cc1n[nH]c(=O)c2ccccc12)Nc1cccc2ccccc12	nt	?	8	nt	nt	nt
Cc1ccc(NC(=S)N=Nc2c(O)[nH]c3ccccc23)cc1	-11%	1%	-5	-20%	-2%	9%
COC(=O)c1ccc(COC(=O)c2oc3ccccc3c2C)o1	nt	?	12	nt	nt	nt
SMILES	A549 viability	12-LOX inh	LDHA block	Nrf2 block	ERG Ets-DNA blk	Nrf2 ARE act
CC1CCc2nc(NC(=O)c3ccc(S(=O)(=O)N4CCCc5ccccc54)cc3)sc2C1 (configuration not stated)	0%	-28%	2	5.2µM*	-8%	0%
COc1ccc(/C=N/NC(=O)c2nn(-c3ccccc3)c(=O)c3c(N)scc23)cc1	nt	?	52	-21%	29%	-1%
COc1cccc(CNC(=O)CSc2nnc(C)c3c(C)n(-c4ccccc4)nc23)c1	6%	-9%	2	-27%	-8%	8%
CCOc1ccc(NC(=O)/C(C#N)=C/c2c[nH]c3ccccc23)cc1	nt	-27%	-1	nt	nt	nt
N#C/C(=C\c1c[nH]c2ccccc12)C(=O)Nc1ccc(O)cc1	nt	?	1	nt	nt	nt
S=c1[nH]nc(-c2cccnc2)n1/N=C/C=C/c1ccco1	-2%	?	9	4%	6%	?
COc1cccc(CC(=O)N2CCC3(CC2)NC(=O)N(c2ccccc2)N3)c1	nt	3.2µM*	nt	nt	nt	nt
C=C(C)CC1Nc2ccccc2NC1CC(=C)C (configuration not stated)	4%	28µM*	11	-7%	-10%	18%
O=C(NC1CCCC1)c1cc(-c2ccco2)nc2ccccc12	nt	?	-1	nt	nt	nt
O=C(/C=C/c1ccc(O)cc1)c1cccs1	nt	-78%	9	nt	nt	nt
Cc1cccc(OCC(=O)NCCCNC(=O)c2cccnc2)c1	3%	-8%	-10	?	-13%	-1%
CNC(=O)NC(=O)COC(=O)c1cc(-c2ccco2)nc2ccccc12	nt	16µM*	-1	nt	nt	nt
CC(=O)N1c2ccc(S(=O)(=O)N3CCC(C(=O)Nc4ncccc4C)CC3)cc2CC1C (configuration not stated)	12%	10%	-2	20%	-2%	0%
O=C(NN1C(=O)/C(=C/c2ccc(O)c([N+](=O)[O-])c2)SC1=S)c1ccccc1Cl	3.7µM*	?	0	?	?	0%
CC(C)CCNc1nc(-c2ccc(O)c(C(N)=O)c2)cs1	nt	7.9µM*	?	nt	nt	nt
COc1ccccc1C1/C(=C(/O)c2ccccc2)C(=O)C(=O)N1CCO (configuration not stated)	-2%	?	-3	1%	-8%	-1%
